# The panel holds about 79,000 compounds, 15% with a hit somewhere; the sample as a whole holds those more often. Unmarked numbers belong to inactive results. Active and inactive are the calls of the source. No stated cut-off is given here; in the data, active means growth inhibition above about 70%; inactive means the rest.
# Key:
# [1] = NCI Yeast Anticancer Drug Screen. Data for the rad50 strain (AID 155);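 further: 0% = growth of vehicle-only cultures of the same strain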; conditions: S. cerevisiae rad50 strain growth inhibition, active compounds read high
# Outline: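 Growth of the mutant yeast was measured after compound exposure and referenced to vehicle-treated cultures.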
# [2] = NCI Yeast Anticancer Drug Screen. Data for the mec2-1 strain (AID 157); conditions: S. cerevisiae mec2-1 strain, active compounds read high
# Outline: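 Test agents were screened against the mec2-1 yeast strain, with defined DNA repair or cell cycle alteration. Growth was scored as inhibition against vehicle-only controls.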
# [3] = NCI Yeast Anticancer Drug Screen. Data for the sgs1 mgt1 strain (AID 161);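 further: 0% = growth of cultures given vehicle only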; conditions: S. cerevisiae sgs1 mgt1 strain, active compounds read high
# Outline: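 Test agents were incubated with a DNA-repair-mutant yeast strain. Growth was then read and compared against vehicle-treated controls.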
# [4] = NCI Yeast Anticancer Drug Screen. Data for the cln2 rad14 strain (AID 165);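 further: 0% = growth equal to vehicle treated cultures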; conditions: S. cerevisiae cln2 rad14 strain, active compounds read high
# Outline: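 Growth of compound-exposed yeast (cln2 rad14 genotype) measured and expressed as inhibition relative to vehicle.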
# [5] = NCI Yeast Anticancer Drug Screen. Data for the bub3 strain (AID 167); conditions: S. cerevisiae bub3 mutant strain, active compounds read high
# Outline: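 Whole-cell yeast assay. The mutant strain was incubated with compounds, and growth inhibition was determined by comparison with vehicle-treated cells.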
# [6] = NCI Yeast Anticancer Drug Screen. Data for the mlh1 rad18 strain (AID 175); conditions: S. cerevisiae mlh1 rad18 strain growth inhibition, active compounds read high
# Outline: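 In this whole-cell yeast screen, a strain with altered DNA damage repair is challenged with compound, and its growth is measured against matched vehicle-treated controls.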
# [7] = at 5.0 µM (retest, dose inferred, filed as 0.5)
# [8] = at 50.0 µM (retest, dose inferred, filed as 5.0)
Compound,"growth inhibition [1, 7]","growth inhibition [1, 8]",growth inhibition ([1]; at 50.0 µM),"growth inhibition [2, 7]","growth inhibition [2, 8]",growth inhibition ([2]; at 50.0 µM),"growth inhibition [3, 7]","growth inhibition [3, 8]",growth inhibition ([3]; at 50.0 µM),"growth inhibition [4, 7]","growth inhibition [4, 8]",growth inhibition ([4]; at 50.0 µM),"growth inhibition [5, 7]","growth inhibition [5, 8]",growth inhibition ([5]; at 50.0 µM),"growth inhibition [6, 7]","growth inhibition [6, 8]",growth inhibition ([6]; at 50.0 µM)
O=C(CBr)Nc1ccccc1,40%,99% (active),97% (active),22%,99% (active),98.9% (active),36%,99% (active),98.4% (active),25%,99% (active),97.3% (active),74% (active),99% (active),97.1% (active),48%,100% (active),97.8% (active)
S=C=[N][Sn]([N]=C=S)([c]1ccccc1)[c]1ccccc1.c1ccc2nc(-c3ccc4ccccc4n3)ccc2c1,72% (active),98% (active),89.3% (active),65%,99% (active),91.2% (active),84% (active),99% (active),91.5% (active),51%,99% (active),90.8% (active),85% (active),99% (active),90% (active),77% (active),98% (active),77.5% (active)
Nc1nc(N)c(-c2ccc(Cl)c(Cl)c2)c(COc2cccc(CNS(=O)(=O)c3ccc(S(=O)(=O)F)cc3)c2)n1,3%,57%,51.1%,-3%,86% (active),49.5%,-2%,65%,58%,-4%,40%,54.8%,-3%,68%,48.8%,4%,80% (active),47%
C(=P(c1ccccc1)(c1ccccc1)c1ccccc1)[P+](c1ccccc1)(c1ccccc1)c1ccccc1.[Cl][Fe]([Cl])([Cl])[Br],98% (active),99% (active),99.5% (active),98% (active),99% (active),99.5% (active),99% (active),99% (active),99.5% (active),98% (active),99% (active),99.2% (active),98% (active),99% (active),99.5% (active),99% (active),99% (active),99.4% (active)
CCO[C@@H]([CH2][Hg][Cl])[C@](C)([CH2][Hg][Cl])OCC,99% (active),99% (active),99.4% (active),99% (active),99% (active),99.6% (active),99% (active),99% (active),99.5% (active),98% (active),99% (active),99.3% (active),99% (active),99% (active),99.3% (active),99% (active),99% (active),99.3% (active)
CCCCCCC(=O)[O][Hg][c]1ccccc1,99% (active),99% (active),99.3% (active),100% (active),100% (active),99.7% (active),100% (active),100% (active),99.7% (active),99% (active),99% (active),99% (active),99% (active),99% (active),99.4% (active),100% (active),99% (active),99.7% (active)
CN(C)c1ccc(C2N(Cc3ccc(N(CCCl)CCCl)cc3)CCCN2Cc2ccc(N(CCCl)CCCl)cc2)cc1,1%,86% (active),52.5%,-18%,55%,5.2%,-1%,79% (active),76.7% (active),-1%,65%,-6.3%,0%,95% (active),3.5%,-1%,99% (active),32.9%
CC(=O)c1ccccc1O.CO.CO.[Cl][Ta][Cl],1%,1%,-13%,15%,-7%,-5.75%,-14%,0%,-9.65%,-7%,-6%,33.9%,-1%,-5%,3.45%,-6%,1%,-10.2%
Nc1ccccc1C(=O)c1ccccc1,4%,8%,76.2% (active),1%,4%,11%,1%,10%,38.1%,4%,1%,3.25%,0%,-3%,47.2%,4%,5%,75.7% (active)

# From PubChem BioAssay (NCI)
